Compound activity from PubChem BioAssay.
Pf growth 96h: P. falciparum growth inhibition at 96 hours. P. falciparum luciferase reporter growth, 96 h. Potency, µM (titrated, usually from 28.7 µM), inactives show at the top dose activity change, negative = inhibition, most hits filed as inhibitors. actives 6.9% (n = 320,000); further: potency means the concentration at half of the fitted maximal effect
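P. falciparum expressing integrated firefly luciferase, in erythrocytes at 2% hematocrit, 0.05% parasitemia, incubated with compounds 96 h at 37 C, 5% CO2. Growth inhibition read as loss of luminescence; two-generation exposure targets delayed-death apicoplast inhibitors.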
Giardia FBPA inh: Giardia lamblia aldolase inhibition | AID 2451 | Potency, µM (highest dose often 59.6 µM), for the others: at the top dose activity, negative = inhibition, actives largely listed as inhibitors | A8B2U2 | purified Giardia FBPA | actives 0.71% (n = 290,000); further: potency means the concentration at half of the fitted maximal effect; nearly all actives have a fitted effect of over 55% in size
Target sequence (A8B2U2 whole entry, looked up): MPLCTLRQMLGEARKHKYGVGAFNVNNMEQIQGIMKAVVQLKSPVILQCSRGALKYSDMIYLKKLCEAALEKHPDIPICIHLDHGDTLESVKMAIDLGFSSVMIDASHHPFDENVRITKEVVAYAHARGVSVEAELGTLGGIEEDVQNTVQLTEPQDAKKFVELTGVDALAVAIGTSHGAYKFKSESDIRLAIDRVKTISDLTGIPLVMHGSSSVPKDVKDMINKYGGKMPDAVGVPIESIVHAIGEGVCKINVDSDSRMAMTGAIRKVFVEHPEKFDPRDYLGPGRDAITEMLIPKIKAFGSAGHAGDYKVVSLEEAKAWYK
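Giardia FBPA (40 nM reagent) was preincubated 10 min at RT with compound (up to 57.5 uM final), then substrate plus GAPDH/TPI/NAD/arsenate coupling system with diaphorase/resazurin was added; resorufin fluorescence (525/598 nm) was read after 20 min.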
Pf growth 48h: P. falciparum growth inhibition at 48 hours (one generation) | P. falciparum luciferase growth in erythrocytes, 48 h | Potency, µM (top dose mostly 28.7 µM), inactives show top-dose activity change, negative = inhibition, usual class: inhibitors | actives 5.9% (n = 310,000); further: potency means the concentration at half of the fitted maximal effect
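A one-generation exposure of luciferase-tagged malaria parasites in RPMI 1640/Albumax erythrocyte culture, 37 C and 5% CO2. Inhibition is inferred from decreased luminescence after adding detection reagent.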
Sm TGR block: blocks Schistosoma mansoni thioredoxin glutathione reductase; Q962Y6; purified TGR, DTNB reduction, TNB absorbance 405 nm; Potency, µM (titrated, usually from 114 µM), for inactives: at the highest dose activity change, negative = inhibition, hits mostly inhibitors; actives 3% (n = 360,000); AID 485364; further: potency means the concentration at half of the fitted maximal effect; nearly all actives have a fitted effect of over 60% in size
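TGR 20 nM + NADPH 100 uM (dispensed conc.), cpd preinc 15 min RT; start with NADPH (500 uM addition) then DTNB (15 mM addition). Kinetic TNB absorbance, 405 nm filter. Four-parameter Hill fit across titration.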
HCMV antiviral: human cytomegalovirus inhibition | HFF cells, HCMV-luciferase reporter, 72 h; active compounds read low | activity change, negative = inhibition, % at 57.5 µM | actives 4.5% (n = 410,000); in the data active means activity change below about -60%; inconclusive means no clear call, values can overlap the other calls; inactive means above about -39%
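Inhibition of viral replication was scored as loss of reporter luminescence in HFFs infected with HCMV-luciferase (MOI 1 PFU/cell) for 72 h; compounds tested at 2 doses, normalized to buffer and Salinomycin controls.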
Active calls of the source: *; ? = inconclusive; . = no result given; [ ] = another dose, or the depositor's remark. Rows were chosen to be rich in hits. Some 14% of all compounds tested hit in one or more screens of this group. Unless noted, the call rests on the fitted dose curve; in most records, active means well fitted curve in the direction sought with a large enough effect; inconclusive means small, poorly fitted or top-dose-only effect, or another doubt; inactive means no such curve, though single readings can be large; an effect the other way counts as inactive or inconclusive. On the % scale 0 is the no-effect control and ±100 the full control effect.

SMILES	Pf growth 96h	Giardia FBPA inh	Pf growth 48h	Sm TGR block	HCMV antiviral
O=C(c1ccc(CS(=O)(=O)c2ccc(Br)cc2)o1)N1CCN(c2ncccn2)CC1	1.85µM*	2.8%	.	50.1µM*	17.1
COc1ccc(N(C)S(=O)(=O)c2ccc3c(c2)NC(=O)CO3)c(OC)c1	-22.6%	.	15.8%	-14.6%	6.5
CCn1c(COc2ccccc2C)nnc1SCC(=O)N1CCN(c2ccccc2)CC1	?	10.5%	10.4µM*	-17.1%	43.8
COc1ccc(S(=O)(=O)Nc2ccccc2C(F)(F)F)cc1	27.6%	4.5%	15.3%	-3.2%	28.0
COc1cc2c(cc1OC)C(c1ccc(N(C)C)cc1)NCC2 (stereo not drawn)	21.4%	-14.1%	10.8%	-23.9%	?
COc1ccc(CN2CCCC(C(=O)Nc3cccc(-n4cnnn4)c3)C2)c(C)c1C (stereo not drawn)	?	.	?	-22.7%	?
COc1ccc(C(CC(=O)N2CCN(c3ccccc3)CC2)c2c(OC)cc(OC)c3ccc(=O)oc23)cc1 (stereo not drawn)	8.28µM*	0.1%	7.38µM*	8.4%	4.8
COc1cc2c(cc1OC)CN(S(=O)(=O)c1cccs1)CC2	0.6%	6.3%	1.8%	9.9%	47.7
COCC(C)n1c(-c2ccc3c(c2)NC(=O)CO3)csc1=Nc1ccc(OC(F)F)cc1 (stereo not drawn)	?	-5.8%	.	-8.9%	-88.2*
CCn1c(SCC(=O)NC2CC2)nnc1-c1ccc(C)cc1	3.1%	-6.7%	14.8%	-21.6%	-32.1
Cn1nc(C(=O)N2CCN(S(=O)(=O)/C=C/c3ccccc3)CC2)c2ccccc2c1=O	?	4.8%	?	-2.6%	-35.6
Cn1nnnc1SCC(=O)N1CCN(c2cccc(Cl)c2)CC1	.	3.4%	-12.9%	-13.4%	-14.2
CCc1c(C(C)S(=O)(=O)c2ccc(C)cc2)[nH]c(=O)n1-c1ccc(C)cc1 (stereo not drawn)	.	-0.6%	?	2.82µM*	5.1
Cc1cc(C(=O)Nc2nncs2)oc1C	2.62µM*	-14.2%	42.1%	-6.8%	21.5
CCn1c(COc2cccc(C)c2C)nnc1SCC(=O)N1CCN(c2ccc(OC)cc2)CC1	9.28µM*	5.2%	?	-4.5%	-97.1*
CCCc1nc2ccc(NC(C)=O)cc2c(=O)n1Cc1cccc(Cl)c1	2.1%	0.5%	?	-22.2%	6.9
COc1ccc2nc(NC(=O)c3nc(SCc4cccc(C)c4)ncc3Cl)sc2c1	.	.	.	-1.7%	8.0
COC(=O)c1cc2oc3ccccc3c2n1CC(=O)Nc1ccc(F)c(Cl)c1	.	.	.	-1.1%	-16.1
COc1ccc2c3c(n(C)c2c1)[C@H](CO)N(C(=O)Cc1ccccc1)CC31CCN(C(=O)Cc2ccccc2)CC1	.	.	.	.	24.5
CC(C)=CCC/C(C)=C/CO/N=C1/[C@H]2O[C@@H]2[C@@H](O)[C@H]2[C@H]1CCn1c(=O)n(Cc3cc4c(cc3Cl)OCO4)c(=O)n12	.	2.8%[12.9 µM]	.	.	.
Cc1ccccc1C(=O)NNC1CC(=O)N(c2ccc3c(c2)OCCO3)C1=O (stereo not drawn)	43.0%	5.7%	-1.7%	2.7%	-23.8
C[C@@]12C(=O)N(c3cccc(F)c3)C(=O)N1[C@H](c1ccc(F)cc1)[C@@H]1C(=O)N(C3CCCCC3)C(=O)[C@@H]12	-15.6%	9.0%	?	-16.0%	.
CCn1c(C(=O)NC2CCC(C)CC2)cc2sccc21 (stereo not drawn)	-18.0%	-15.6%	113.3%	6.9%	-9.9
Cc1cccc(N2CCN(C(=O)c3cc(S(=O)(=O)N4CCOCC4)cn3C)CC2)c1C	?	-6.3%	?	6.4%	-21.0
Cc1ccc(Cl)cc1N1CCN(C(=O)c2noc(C(C)C)c2[N+](=O)[O-])CC1	?	9.2%	?	-0.5%	-92.5*
SMILES	Pf growth 96h	Giardia FBPA inh	Pf growth 48h	Sm TGR block	HCMV antiviral
C=CCN=C(CC)C1=C(O)CCCC1=O	20.6%	-26.9%	29.2%	-5.3%	-66.9*
COc1ccc(C#Cc2cnc3c(c2)C(=O)N([C@@H](C)CO)C[C@@H](C)[C@@H](CN(C)CC2CCOCC2)O3)cc1	.	.	.	.	1.0
COc1ccc(-c2nc3ccccc3nc2-c2ccc(OC)c(OC)c2)cc1OC	-10.9%	3.5%	?	3.5%	-9.3
CSc1n[nH]c(NC(C)=O)n1	8.2%	-1.7%	1.17µM*	-24.1%	-2.0
Cc1c(C)c2c(OCC(=O)N3CCC(C(=O)O)CC3)cc3c(c2oc1=O)CCC(C)(C)O3	5.22µM*	-1.3%	?	-6.0%	.
Nc1c(C(=O)NC2CCCC2)c2nc3ccccc3nc2n1CC1CCCO1 (stereo not drawn)	-18.7%	?	10.4µM*	-12.2%	-38.0
CCN(CC)S(=O)(=O)c1ccc(N2CCOCC2)c(NC(=O)C23CC4CC(CC(Cl)(C4)C2)C3)c1	3.7µM*	-2.1%	8.28µM*	3.4%	7.3
Oc1cccc(/C=N/Nc2cc(N3CCOCC3)nc(N3CCOCC3)n2)c1	-27.3%	-19.0%	-27.6%	0.0%	18.9
Nc1ncc(-c2ccc([N+](=O)[O-])cc2)cn1	-91.2%	4.0%	41.7%	4.7%	-94.8*
CCn1nc(C)cc1C(=O)Sc1cccc(Cl)c1	28.3%	0.6%	3.5%	6.31µM*	?
Cc1ccc(-c2cc(-c3ccccc3Cl)c(C#N)c(N)n2)o1	.	?	-25.3%	?	-36.8
O=C(CN1CCN(c2ccccc2)CC1)Nc1cccc(C(F)(F)F)c1	-24.2%	18.0%	5.3%	0.0%	-4.0
O=C(OCc1cc(=O)n2nc(-c3cccs3)sc2n1)c1ccc(Cl)cc1	.	.	.	1.5%	4.6
CS(=O)(=O)c1ccc(Cl)c(NC(=O)COC(=O)C23CC4CC(CC(C4)C2)C3)c1	8.28µM*	.	5.22µM*	0.7%	-14.4
O=c1c2c(-c3ccccc3)csc2nc2c3ccccc3c(NCCN3CCOCC3)nn12	1.17µM*	-4.7%	3.29µM*	?	?
Cc1ccc(OCCC(=O)OCC(=O)c2ccc3c(c2)NC(=O)CO3)cc1	-16.9%	.	21.5%	-4.2%	-21.5
CN(CC(=O)Nc1cccc(F)c1)C(=O)c1ccc(C(=O)c2ccccc2)cc1	9.28µM*	.	?	-11.7%	-27.1
CC(C)CC(=O)/C(=C\c1ccc(Cl)cc1Cl)n1cncn1	?	-0.9%	?	22.4µM*	.
CCOC(=O)N1CCC(NC(=O)c2cc3sccc3n2CC)CC1	5.22µM*	1.6%	15.3%	-3.3%	-8.0
Cc1ccc2sc(N(CCCN(C)C)C(=O)c3ccc(S(=O)(=O)N4CCOCC4)cc3)nc2c1C	?	.	13.1µM*	3.9%	-34.5
CC(C)(O)/C=C/C(=O)C(C)(O)C1C(O)CC2(C)C3CC=C4C(C=C(O)C(=O)C4(C)C)C3(C)C(=O)CC12C (stereo not drawn)	.	.	.	.	-96.9*
COC1=C(Nc2ccc(C)cc2)C(=O)c2ccccc2C1=O	1.17µM*	?	2.33µM*	-8.9%	35.4
CCC1(c2ccccc2)NC(=O)N(CC(=O)NNC(=O)c2ccc(F)cc2)C1=O (stereo not drawn)	39.3%	.	13.8%	-5.3%	-7.7
